Compound activity as filed in PubChem.
The list is not random: actives were taken first. Their share in the collection is about 1.6%.
KCNQ2 block – inhibitors of rat KCNQ2 potassium channel; B-score at 10 µM; CHO-K1 KCNQ2, FluxOR thallium flux, 20 min; active compounds read low; actives 1.1% (n = 310,000); AID 2156;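 active means fluorescence ratio B-score at most minus 3 library SDs, with starting brightness B-score within 2 library SDs, cut at about -5.5 in these data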
KCNQ2 pot – KCNQ2 (rat) channel potentiation | O88943 | CHO-K1 KCNQ2, FluxOR thallium flux fluorescence; active compounds read high | B-score at 10 µM | actives 0.54% (n = 310,000) | AID 2239;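 active means fluorescence ratio B-score at least 3 SD of library B-scores, with initial fluorescence B-score within 3 of them, cut at about 5.3 in these data; same plate scores as AID 2156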;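 further: B-score of peak minus minimum over baseline fluorescence ratio after K+ and Tl+ stimulus; positive B-score means potentiation of KCNQ2 with more thallium influx and brighter signal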
Kir21 conf inh – confirmation of mouse Kir2.1 potassium channel inhibitors | shares compounds with KCNQ2 pot | Tl flux remaining, % of negative control (active compounds read low), % at 10 µM | actives 41% (n = 2,300) | Kir2.1-expressing cells, FluxOR thallium flux fluorescence; active compounds read low;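 active means Primary-screen hit whose thallium flux fell at least 3 control SD below untreated wells in both duplicates, with normal baseline fluorescence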;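 further: 0% = blank wells without stimulus and 100% = stimulated no-compound controls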
HEK293 Tl flux – counter-screen for Kir2.1 inhibitors: effect in parental HEK293 cells | shares compounds with KCNQ2 pot | FluxOR thallium flux fluorescence; 0% = unstimulated blank wells | FluxOR signal as % of negative control (100 = no effect), % at 10 µM | actives 19% (n = 2,300);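 active means dye signal at least 3 control SD above or below untreated wells in both duplicates, raw fluorescence within 3, either direction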;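 further: percent is based on the flux ratio of peak minus minimum fluorescence over baseline F0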
CHO-K1 ctr – parental CHO-K1 activity in KCNQ2 potentiator counter-screen. actives 43% (n = 1,200). activity increase over 3SD of controls, % at 10 µM. shares compounds with KCNQ2 pot. parental CHO-K1 cells, FluxOR thallium flux fluorescence; zero = vehicle mean+3SD, 100% = vehicle-minus-blank window. AID 2282;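 active means signal rise of at least 3 SD above the untreated control mean, in both duplicate wells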;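 further: counter screen of KCNQ2 potentiator hits so any rise reflects channel-independent effects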
KCNQ1 pot spec – tests whether KCNQ2 potentiators also act on human KCNQ1. shares compounds with KCNQ2 pot. CHO KCNQ1 stable, FluxOR thallium flux fluorescence; beyond 3SD, as % of vehicle-control signal. activation over 3SD threshold, % at 10 µM. actives 28% (n = 1,200). AID 2283;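 active means fluorescence ratio rise of at least 3 SD of vehicle wells above their mean, in both replicate wells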;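 further: 0% = vehicle mean plus 3 SD and 100% = vehicle minus unstimulated blank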
KCNQ2 pot confirm – confirmation of rat KCNQ2 potassium channel potentiators | shares compounds with KCNQ2 pot | CHO-KCNQ2 cells, FluxOR thallium flux fluorescence | potentiation, less the hit threshold, % at 10 µM | actives 68% (n = 1,200) | AID 2287;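 active means fluorescence ratio rising 3 SD or more over the vehicle control mean in both replicates, plus primary screen hit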;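 further: peak minus minimum thallium fluorescence divided by baseline after K/Tl stimulus; 0% = vehicle mean plus 3 SD and 100% = vehicle minus unstimulated blank difference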
Kir2-1 sel – tests whether KCNQ2 potentiators also affect mouse Kir2.1; shares compounds with KCNQ2 pot; HEK293 Kir2.1, FluxOR thallium flux fluorescence; activity over 3SD threshold, % at 10 µM; actives 2% (n = 1,200);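 active means fluorescence ratio rise of at least 3 SD above the vehicle-control mean, seen in both replicates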;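 further: 0% = vehicle mean plus 3 SD and 100% = vehicle minus no-stimulus blank window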
KCNQ2 W236L pot – KCNQ2 potentiators acting on retigabine-insensitive rat KCNQ2 W236L mutant; shares compounds with KCNQ2 pot; CHO KCNQ2-W236L, automated patch clamp current; actives 10% (n = 940); current increase over 3SD of negative controls (%), active compounds read high, % at 25 µM; AID 2558;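 active means current increase at least 3 SD of the untreated controls above them in both duplicate recordings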
Active calls of the source: *; i = inactive; . = no result given.

SMILES | KCNQ2 block | KCNQ2 pot | Kir21 conf inh | HEK293 Tl flux | CHO-K1 ctr | KCNQ1 pot spec | KCNQ2 pot confirm | Kir2-1 sel | KCNQ2 W236L pot
COc1ccccc1CNCC(O)(c1ccc(F)cc1)c1ccc(F)cc1 | i | . | 53%* | i | . | . | . | . | .
CS(=O)(=O)c1nc(-c2cccs2)cc(C(F)(F)F)n1 | -5.9* | -5.9 | 70%* | 70%* | . | . | . | . | .
CCCCN1CCc2c1nc1ccc(Br)cc1c2N | i | 0.03 | 24%* | i | . | . | . | . | .
CCS(=O)(=O)c1nc2ccccc2n1Cc1ccccn1 | i | . | . | . | . | . | . | . | .
CCCCCCCCC1=NCCc2c1[nH]c1ccccc21 | i | . | 20%* | i | . | . | . | . | .
Nc1ccc(C(=O)CC(=O)Nc2ccc(Cl)cc2)cc1 | i | 1.1 | . | . | . | . | . | . | .
CCOc1ccccc1Oc1c(C)oc2cc(OC(=O)c3ccco3)ccc2c1=O | i | . | . | . | . | . | . | . | .
CC(C)=CCC/C(C)=C/CCC(C)NCCN1CCNCC1 (stereo unspecified) | i | . | . | . | . | . | . | . | .
Cc1ccc(CNCC(O)(c2ccc(F)cc2)c2ccc(F)cc2)cc1 | i | . | . | . | . | . | . | . | .
CCN(CC)C(=S)SCC(=O)c1ccc(F)cc1 | i | . | . | . | . | . | . | . | .
CCOC(=O)C1(CCc2ccccc2)CCN(C(=O)c2cnc(C)cn2)CC1 | i | . | . | . | . | . | . | . | .
O=C(NCc1cccnc1)c1ccc(Br)s1 | i | 0.9 | . | . | . | . | . | . | .
COc1ccc(C(OCC(O)CNC(C)c2ccccc2)c2ccc(OC)cc2)cc1 (stereo unspecified) | i | . | . | . | . | . | . | . | .
CC1=NN(C(=O)c2nn(C)cc2Br)C(O)(C(F)(F)F)C1 (stereo unspecified) | i | . | . | . | . | . | . | . | .
CCOc1ccc(C(=O)N(c2ccccn2)C2CCCCC2)cc1 | i | 1.1 | . | . | . | . | . | . | .
Cc1ccc(C2Cc3cc(O)c(O)cc3CN2)cc1 (stereo unspecified) | i | . | 28%* | 62%* | . | . | . | . | .
COC(=O)C1=NN(C(=O)c2cccc(Br)c2)C(O)(c2ccc(Cl)cc2)C1 (stereo unspecified) | i | 16* | i | i | 18* | -8 | 65* | -24 | i
Cc1ccc(C(C)C)c(OCCNCc2ccccc2)c1 | i | 1.1 | 16%* | i | . | . | . | . | .
Cc1cnc(C(=O)OC(C)C(=O)Nc2cccc3ccccc23)cn1 (stereo unspecified) | i | . | . | . | . | . | . | . | .
Cc1csc(NC(=O)c2cc3c(s2)CCCC3)n1 | i | 7.3* | i | i | 96* | -18 | -2 | -29 | i
CCN(c1ccccc1)S(=O)(=O)c1ccc(C(C(=O)OC)C(=O)OC)c([N+](=O)[O-])c1 | i | . | . | . | . | . | . | . | .
CC(=O)N(CCC(Cc1ccccc1)c1ccco1)Cc1ccco1 (stereo unspecified) | -6* | -6 | 38%* | i | . | . | . | . | .
O=C(CO/N=C/c1ccccc1OC(F)F)N1CCc2ccccc21 | i | . | . | . | . | . | . | . | .
CC1=NN(C(=O)c2csc(C)c2)C(O)(C(F)(F)F)C1 (stereo unspecified) | i | 2.9 | . | . | . | . | . | . | .
